An excerpt weighted towards active compounds, which were near 7.2% of everything screened.
NIH3T3 tox = cytotoxic compounds in NIH 3T3 cells; NIH 3T3 viability, CellTiter-Glo ATP luminescence, 48-72 h; AID 1345082; hit rate 4.3% among 94,000; Potency, µM (doses to about 96.7 µM), for the others: at the highest dose activity change, negative = cytotoxicity, hits mostly inhibitors; note: % is set by controls: 0 for no effect and ±100 for the full control effect; nearly all actives have a fitted effect of over 55% in size
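NIH 3T3 cells at 400 cells/well received 23 nL of compound by pintool and were incubated 48 or 72 h at 37 °C. Viability was read as ATP-coupled CellTiter-Glo luminescence.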
Luciferase inh = inhibitors of firefly (Photinus pyralis) luciferase; AID 1347043; hit rate 2.5% among 76,000; purified P. pyralis luciferase, luminescence, biochemical; P08659; Potency, µM (top dose mostly 115 µM), most hits filed as inhibitors; note: % is set by controls: 0 for no effect and ±100 for the full control effect; nearly all actives have a fitted effect of over 65% in size
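FLuc 10nM, D-luciferin 10uM, ATP 10uM, Mg acetate 10mM, Tris acetate pH 7.5, Tween/BSA; cpd qHTS; enzyme added last; CCD luminescence.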
hNpr1 antagonist = blocks ANP-stimulated signaling of human Npr1 receptor. HEK293 hNpr1 GloSensor cGMP, ANP-stimulated luminescence. Potency, µM (highest dose often 46.3 µM), for inactives: at the top dose activity change, negative = inhibition, most hits filed as inhibitors. hit rate 1.6% among 76,000; calls by dose curve; note: % is set by controls: 0 for no effect and ±100 for the full control effect; nearly all actives have a fitted effect of over 60% in size
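HEK293 cells stably expressing human Npr1 and cGMP GloSensor pGS-40F, loaded 2 h with 2% GloSensor reagent, given compound 30 min at room temperature. Luminescence read before and 20 min after 0.1 nM hNppA.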
HEK293 viab = cell viability loss counter-screen | hit rate 0.12% among 150,000 | HEK-293-SNCA-luc viability, GF-AFC fluorescence, 24 h | Potency, µM (titrated, usually from 57.1 µM), for the others: at the top dose activity change, negative = cytotoxicity, hits mostly cytotoxic | AID 1671193;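 note: 0% = DMSO-treated cells and -100% = medium-only wells without cells; nearly all actives have a fitted effect of over 30% in size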
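HEK-293-SNCA-luc cells (1500/well) plated 24 h, then exposed 24 h to a dilution series; GF-AFC added 30 min at 37C, fluorescence 405/540 nm; normalised to medium-only and DMSO wells, Hill fit.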
HEK cytotox = cytotoxic compounds in HEK 293 cells; hit rate 6.6% among 94,000; HEK 293 viability, ATP luminescence (CellTiter-Glo), 48-72 h; Potency, µM (series often up to 115 µM), for the others: at the top dose activity change, negative = cytotoxicity, actives largely listed as inhibitors; AID 1345083; note: % is set by controls: 0 for no effect and ±100 for the full control effect; nearly all actives have a fitted effect of over 60% in size
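250 HEK 293 cells/well; compound by pintool; incubated 48 or 72 hr at 37 degree Celsius; CellTiter-Glo added, 10 min RT, luminescence imaged.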
SNCA expr inhib = SNCA gene expression inhibition; hit rate 0.17% among 140,000; Potency, µM (top dose mostly 57.2 µM), for inactives: top-dose activity change, negative = inhibition, hits mostly inhibitors; HEK-293 SNCA-luciferase knock-in, luminescence, 24 h;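 note: plate controls were DMSO cells for no effect and cell-free wells for full effect; nearly all actives have a fitted effect of over 45% in size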
Npr1 antag conf = confirmation of human Npr1 natriuretic peptide receptor antagonists; shares compounds with hNpr1 antagonist; hit rate 76% among 1,400; HEK293 hNpr1 cGMP GloSensor luminescence, ANP-stimulated; AID 1347044; Potency, µM (titrated, usually from 57.6 µM), inactives show top-dose activity change, negative = inhibition, actives largely listed as inhibitors; calls by dose curve; note: nearly all actives have a fitted effect of over 70% in size
NPR2 antag = hNpr2 antagonism, selectivity versus Npr1. shares compounds with hNpr1 antagonist. HEK293 hNpr2 GloSensor cGMP luminescence, CNP-stimulated. Potency, µM (titrated, usually from 57.6 µM), for inactives: top-dose activity change, negative = inhibition, most hits filed as inhibitors. hit rate 67% among 1,400. AID 1347046; calls by dose curve; note: nearly all actives have a fitted effect of over 70% in size
FLuc inh counter = counter-screen for Npr1 antagonists: firefly luciferase inhibitors; shares compounds with hNpr1 antagonist; purified FLuc enzyme, luminescence, Km substrate; hit rate 0.7% among 1,400; Potency, µM (series often up to 57.6 µM), for the others: top-dose activity change, negative = inhibition, actives largely listed as inhibitors; note: 0% is about no effect
GloSensor cGMP = counter-screen for Npr1 antagonists: GloSensor control cell line. Potency, µM (titrated, usually from 57.6 µM), for the others: at the highest dose activity change, negative = inhibition, usual class: inhibitors. AID 1347051. HEK293 GloSensor cGMP, SNP-stimulated, luminescence. shares compounds with hNpr1 antagonist. hit rate 69% among 1,400; calls by dose curve; note: % is set by controls: 0 for no effect and ±100 for the full control effect; nearly all actives have a fitted effect of over 70% in size
* hit, by the source's call; i = inactive; u = inconclusive; x = no result shown; [ ] = dose if it differs, or a comment. Unless noted, calls come from the whole dose curve; as a rule, active = well fitted curve in the direction sought with a large enough effect; inconclusive = small, poorly fitted or top-dose-only effect, or another doubt; inactive = no such curve, though single readings can be large; an effect the other way counts as inactive or inconclusive. Potency is the fitted concentration of half-maximal effect.

SMILES | NIH3T3 tox | Luciferase inh | hNpr1 antagonist | HEK293 viab | HEK cytotox | SNCA expr inhib | Npr1 antag conf | NPR2 antag | FLuc inh counter | GloSensor cGMP
COc1ccc(C(=O)N2CCC3(CC2)NC(=O)N(Cc2ccc(F)cc2)C3=O)cc1F | u | i | 13µM* | -3% | u | -30% | 19µM* | 22µM* | 3% | 22µM*
O=C(c1cc(F)ccc1F)N1CCCC(n2cc(-c3nc(-c4ccccc4)no3)nn2)C1 (configuration not stated) | u | u | 11µM* | -11% | 40µM* | 31% | 19µM* | 19µM* | u | 17µM*
O=C(NC1CC1)c1cn2cc(-c3ccccc3)sc2n1 | u | x | x | -2%[87.6 µM] | u | -14%[87.6 µM] | x | x | x | x
Cc1cccc(NC(=O)Cn2c(N3CCc4ccccc4C3)nc(C)cc2=O)c1 | u | i | -28% | -25% | 45µM* | u | -29% | u | 0% | u
CC(C)c1noc(CC2CCN(C(=O)Cc3ccc(F)cc3)CC2)n1 | -42% | i | -23% | -15% | -19% | 18% | x | x | x | x
CS(=O)(=O)c1ccc(CN2C[C@@H](F)[C@@H](OCc3nc4ccc(F)cc4[nH]3)C2)cc1 | -12%[138 µM] | i | u | 1%[87.6 µM] | -24%[172 µM] | -6%[87.6 µM] | x | x | x | x
Cc1ccc(NC(=O)N2C[C@@H](F)C[C@H]2C(=O)N2CCc3ccccc3C2)cc1C | -16% | i | -10% | 1% | -15% | -1% | x | x | x | x
OC1CC(c2cc(N3CCC(CCn4cccn4)CC3)ncn2)C1 (configuration not stated) | u | i | 7.9µM* | -4% | u | -22% | 14µM* | 12µM* | 0% | 9.7µM*
COc1ccc(N2CCN(c3nc(C(=O)NCc4cccc(C)c4)cs3)CC2)cc1 | u | i | 16µM* | -25% | 18µM* | -24% | 15µM* | 15µM* | 5% | 12µM*
CCNc1cc(N2CCC(CCC(=O)NCC3CC3)CC2)ncn1 | -5% | i | -4% | 12% | u | u | x | x | x | x
CCCCNC(=O)Cn1nc2n(c1=O)CCN(Cc1cccc(Cl)c1)C2=O | i | i | -1% | -2% | 13% | 11% | x | x | x | x
O=C(Nc1ccc2cn[nH]c2c1)c1ccc2c(c1)OCCN(c1ccccc1)C2 | 40µM* | i | u | u | 45µM* | 8%[87.6 µM] | 35µM* | u | -18%[86.2 µM] | 35µM*
COc1cc(OC)cc(C(=O)N2[C@@H]3CC[C@H]2CC(NC(=O)c2ccncc2)C3)c1 (some centres not stated) | -27% | i | -3% | 8% | -29% | -4% | x | x | x | x
CCCS(=O)(=O)N1CC(Oc2ccc(-c3noc(-c4cccnc4)n3)cc2)C1 | u | i | 14µM* | -13% | u | -7% | 19µM* | 17µM* | -19% | 15µM*
CCOc1ccccc1C(=O)N1CCC(n2cc(-c3nc(-c4ccccc4)no3)nn2)CC1 | u | i | u | -18% | 40µM* | 19% | 24µM* | u | -21% | u
COc1ccc(C2Cn3cnc(C(=O)N4CCC(C(=O)NCCc5ccccc5)CC4)c3CO2)cc1 (configuration not stated) | i | i | 2% | 1% | 11% | u | x | x | x | x
COc1ccccc1NC(=O)Cn1c(N2CCc3ccccc3C2)nc(C)cc1=O | u | i | -23% | 8% | u | 21% | -23% | -14% | -3% | -10%
CN1CCC2(C1)CN(CC1CC1)c1ccc(C(=O)NCC3CC3)cc12 (configuration not stated) | u | i | -6%[70.6 µM] | 8%[87.6 µM] | u | 10%[87.6 µM] | x | x | x | x
COc1ccc(-c2[nH]nc3ncc(C(=O)NCC(C)C)nc23)c(C)c1 | u | i | -9%[70.6 µM] | u | u | u | x | x | x | x
Cc1ccc(-c2cc(O)c3c(c2)CNCCO3)s1 | 1% | u | 0% | 6% | -5% | 71% | x | x | x | x
COC1CCN(C(=O)C(C)(C)Oc2nn(CCOc3ccccc3)c3ccccc23)CC1 | u | i | u | -24%[87.6 µM] | 89µM* | -23%[87.6 µM] | u | 25µM* | -4%[86.2 µM] | -1%[86.2 µM]
Fc1cccc(CN2CCC(Oc3ccc(-c4noc(C5CC5)n4)cc3)C2)c1 (configuration not stated) | u | i | 20µM* | 12% | u | 4% | 27µM* | u | 0% | u
Cn1ccc(NC(=O)[C@@H]2C[C@@H](c3ccc(F)cc3)N(CCOc3ccccc3)C2)n1 | u | i | -29%[70.6 µM] | -5%[87.6 µM] | u | u | x | x | x | x
Cn1nccc1CN1CCC2(C1)NC(=O)c1ccccc1O2 (configuration not stated) | 4%[138 µM] | i | 10%[70.6 µM] | 10%[87.6 µM] | i | -4%[87.6 µM] | x | x | x | x
COc1ccc(CC(=O)N2CCC(Cc3nc(-c4ccc(F)cc4)no3)CC2)cc1OC | u | i | 7.1µM* | -10% | u | -18% | 3.1µM* | 9.7µM* | 1% | 6.1µM*
Cn1ccc(NC(=O)c2ccc3c(c2)NC(C)(CCCCc2ccccc2)CO3)n1 (configuration not stated) | 40µM* | i | 10µM* | -13%[87.6 µM] | 45µM* | -26%[87.6 µM] | 14µM* | 20µM* | 1%[86.2 µM] | 13µM*
O=C(NC1CCN(c2cc(-c3ccc(F)cc3)[nH]n2)CC1)c1ccc(F)c(Cl)c1 | 32µM* | i | u | -17% | u | -2% | 24µM* | u | -3% | u
COc1cccc(NC(=O)Cc2c[nH]c3ncc(-c4cccnc4OC)cc23)c1 | 28µM* | i | u | u | 50µM* | -14%[87.6 µM] | 40µM* | u | -10%[86.2 µM] | u
CCCOc1ccc(C2C(=O)N(C3CCCCC3)CC(=O)N2CCC2=CCCCC2)cc1OC (configuration not stated) | x | x | x | -4% | x | 28% | x | x | x | x
